Reference: PubChem BioAssay AID1159580 (chemical genetic matrix, 2015)
Values joined by “and” are separate entries in the source; they are usually repeats but may differ in a detail not shown here. Identical values can stand only once. The campaign covered roughly 5,500 compounds. About 2,000 (36%) were called active. Another 18% or so got no clear call; they are omitted. Cut-off read from the data, not from the text of the source: active = normalized growth mostly below about 0.91 (no sharp cut-off); inconclusive = no clear call, values can overlap the other calls; inactive = mostly above about 0.92. This is one part of the list.

Assay: chemical genetic growth profiling, strain panel (AID 1159580);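 note: tested at 20 µM; growth read once vehicle control cultures reached saturation at 30 °C; 1 = growth at the plate median or of vehicle wells; lower values mean less growth of the strain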
Conditions: S. cerevisiae deletion strains, growth OD

Measured: normalized growth

O=C(OCc1ccccc1)c1ccccc1
0.789 (active) and 0.886 (inactive): locus YJL095W, strain BCK1, stronger effect = lower value
inactive: locus YAL021C, strain ccr4, stronger effect = lower value 1.02 | locus YAL026C, strain drs2, stronger effect = lower value 0.93 | locus YAL030W, strain snc1, stronger effect = lower value 0.967 | locus YBL061C, strain skt5, stronger effect = lower value 0.966 | locus YBR009C, strain hhf1, stronger effect = lower value 0.954 | locus YBR021W, strain FUR4, stronger effect = lower value 1 | locus YBR023C, strain chs3, stronger effect = lower value 0.942 | locus YBR171W, strain sec66, stronger effect = lower value 0.927 | locus YBR229C, strain ROT2, stronger effect = lower value 0.994 | locus YBR231C, strain swc5, stronger effect = lower value 0.995 | locus YBR279W, strain paf1, stronger effect = lower value 0.979 | locus YCL011C, strain gbp2, stronger effect = lower value 0.978 | locus YCL016C, strain dcc1, stronger effect = lower value 0.947 | locus YCL029C, strain bik1, stronger effect = lower value 0.969 | locus YCL061C, strain MRC1, stronger effect = lower value 0.958 | locus YCL069W, strain vba3, stronger effect = lower value 0.966 | locus YCR088W, strain abp1, stronger effect = lower value 0.946 | locus YDL005C, strain med2, stronger effect = lower value 0.981 | locus YDL035C, strain GPR1, stronger effect = lower value 0.961 | locus YDL040C, strain nat1, stronger effect = lower value 0.978 | locus YDL074C, strain BRE1, stronger effect = lower value 0.95 | locus YDL101C, strain DUN1, stronger effect = lower value 0.939 | locus YDL134C, strain PPH21, stronger effect = lower value 0.926 | locus YDL185W, strain tfp1, stronger effect = lower value 0.986 | locus YDL192W, strain arf1, stronger effect = lower value 0.973 | locus YDR001C, strain nth1, stronger effect = lower value 0.943 | locus YDR069C, strain doa4, stronger effect = lower value 1.01 | locus YDR101C, strain arx1, stronger effect = lower value 0.96 | locus YDR159W, strain sac3, stronger effect = lower value 0.951 | locus YDR162C, strain NBP2, stronger effect = lower value 0.941 | locus YDR195W, strain ref2 1.02 | locus YDR297W, strain sur2, stronger effect = lower value 0.961 | locus YDR318W, strain mcm21, stronger effect = lower value 0.948 | locus YDR334W, strain swr1, stronger effect = lower value 0.977 | locus YDR335W, strain msn5, stronger effect = lower value 0.95 | locus YDR388W, stronger effect = lower value 0.97 | locus YDR392W, strain spt3, stronger effect = lower value 0.764 | locus YEL003W, strain gim4, stronger effect = lower value 0.959 | locus YEL037C, strain rad23, stronger effect = lower value 0.97 | locus YEL061C, strain CIN8 (second series), stronger effect = lower value 0.925 | locus YEL061C, strain CIN8, stronger effect = lower value 0.988 | locus YER015W, strain faa2, stronger effect = lower value 0.966 | locus YER016W, strain bim1, stronger effect = lower value 0.973 | locus YER110C, stronger effect = lower value 0.975 | locus YER111C, strain swi4, stronger effect = lower value 0.957 | locus YER155C, strain BEM2, stronger effect = lower value 0.98 | locus YER167W, strain BCK2, stronger effect = lower value 0.942 | locus YFR010W, strain ubp6, stronger effect = lower value 1.01 | locus YGL078C, strain dbp3, stronger effect = lower value 0.943 | locus YGL086W, strain mad1, stronger effect = lower value 0.959 | locus YGL167C, strain pmr1, stronger effect = lower value 0.965 | locus YGL173C, strain kem1, stronger effect = lower value 0.927 | locus YGL227W, strain vid30, stronger effect = lower value 0.96 | locus YGL240W, strain doc1, stronger effect = lower value 0.968 | locus YGL248W, strain PDE1, stronger effect = lower value 0.944 | locus YGL253W, strain hxk2, stronger effect = lower value 0.972 | locus YGR135W, strain pre9, stronger effect = lower value 0.949 | locus YGR229C, strain SMI1, stronger effect = lower value 0.852 | locus YGR252W, strain gcn5, stronger effect = lower value 0.923 | locus YHR027C, strain rpn1, stronger effect = lower value 0.979 | locus YHR030C, strain SLT2, stronger effect = lower value 0.953 and 0.899 | locus YHR079C, strain IRE1 (second series), stronger effect = lower value 0.969 | locus YHR079C, strain IRE1, stronger effect = lower value 0.902 | locus YHR094C, strain hxt1, stronger effect = lower value 0.967 | locus YHR129C, strain ARP1, stronger effect = lower value 0.976 | locus YHR200W, strain rpn10, stronger effect = lower value 0.979 | locus YIL066C, strain RNR3, stronger effect = lower value 0.942 | locus YIL073C, strain SPO22, stronger effect = lower value 0.924 | locus YIL125W, strain kgd1, stronger effect = lower value 0.95 | locus YIR030C, strain dcg1, stronger effect = lower value 0.972 | locus YJL092W, strain hpr5, stronger effect = lower value 0.936 | locus YJL095W, strain BCK1 (second series), stronger effect = lower value 0.959 | locus YJL115W, strain asf1, stronger effect = lower value 0.959 | locus YJL129C, strain trk1, stronger effect = lower value 0.933 | locus YJL134W, strain LCB3, stronger effect = lower value 0.988 | locus YJL154C, strain vps35, stronger effect = lower value 0.96 | locus YJL164C, strain tpk1, stronger effect = lower value 0.922 | locus YJL166W, strain qcr8, stronger effect = lower value 0.941 | locus YJL168C, strain set2, stronger effect = lower value 0.979 | locus YJL187C, strain SWE1 (second series), stronger effect = lower value 0.973 | locus YJL187C, strain SWE1, stronger effect = lower value 0.966 | locus YJR043C, strain POL32, stronger effect = lower value 0.955 | locus YJR066W, strain TOR1, stronger effect = lower value 0.906
active: locus YDR137W, strain rgp1, stronger effect = lower value 0.714 | locus YDR502C, strain sam2, stronger effect = lower value 0.918 | locus YER155C, strain BEM2 (second series), stronger effect = lower value 0.716 | locus YHR013C, strain ard1, stronger effect = lower value 1.31 [resistant] | locus YHR142W, strain chs7, stronger effect = lower value 0.828
